# Bioassay records deposited in PubChem BioAssay by several laboratories.
# A selection: hits, their analogues and other compounds. The true share with any hit is near 2.3%.
# BCLXL inh: Bcl-xL (human) inhibition. Q07817. GST-Bcl-xL / FITC-Bim BH3 peptide fluorescence polarization. inhibition, % at 10.9 µM. actives 0.7% (n = 320,000). AID 2129;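 active = inhibition above the mean of all tested compounds plus 3 SD, cutoff set per campaign, cut at about 30% in these data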;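 also: 0% = DMSO wells and 100% = unlabeled Bim-BH3 peptide competitor; inhibitors lower millipolarization by displacing the labeled peptide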
# MCL1-BIM inh: disrupts human MCL1 binding to BIM-BH3 peptide. actives 0.68% (n = 320,000). Q07820. inhibition, % at 10.9 µM. GST-MCL1 / FITC-Bim-BH3 fluorescence polarization;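 active = inhibition above the mean inhibition of all tested compounds plus 3 SD, set per campaign, cut at about 40% in these data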;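 also: 0% = DMSO wells and 100% = unlabeled Bim-BH3 peptide control; higher means more loss of mP so more displacement of Bim peptide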
# GLD-1 TGE inh: GLD-1-TGE RNA interaction inhibition (C. elegans); Q17339; purified GLD-1 + fluorescein TGE RNA, fluorescence polarization; inhibition, % at 5.96 µM; actives 0.44% (n = 320,000);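 active = percent inhibition above a per-plate cutoff, the plate mean of test compounds plus 3 SD, cut at about 30% in these data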;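 also: 0% = DMSO wells with GLD-1 and probe and 100% = wells lacking GLD-1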
# Target sequence (Q17339 whole entry, looked up): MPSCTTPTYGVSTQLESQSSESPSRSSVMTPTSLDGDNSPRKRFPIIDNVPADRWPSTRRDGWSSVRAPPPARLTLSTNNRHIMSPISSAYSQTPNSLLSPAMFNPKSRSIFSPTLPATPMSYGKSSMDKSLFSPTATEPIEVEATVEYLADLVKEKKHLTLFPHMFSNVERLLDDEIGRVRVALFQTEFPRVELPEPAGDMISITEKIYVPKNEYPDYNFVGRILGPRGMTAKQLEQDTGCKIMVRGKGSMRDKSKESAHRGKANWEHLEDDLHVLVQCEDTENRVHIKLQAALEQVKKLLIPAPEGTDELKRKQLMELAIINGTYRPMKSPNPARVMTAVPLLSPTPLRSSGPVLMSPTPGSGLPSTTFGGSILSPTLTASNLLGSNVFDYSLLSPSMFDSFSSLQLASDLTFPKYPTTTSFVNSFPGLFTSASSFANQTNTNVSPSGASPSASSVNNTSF
# Bim-Mcl-1: inhibitors of Bim-Mcl-1 interaction, human. Q07820. Bead-based flow cytometry, Bim peptide-Mcl-1 binding. inhibition, % at 10 µM. actives 0.1% (n = 190,000). AID 1009; in the data active = inhibition above about 40%;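 also: 0% = no compound tracer wells and 100% = peptide blocker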
# Mcl1-Bid inh: disrupts binding of human Mcl-1 to Bid peptide. Q07820. TR-FRET Mcl-1/Bid-Dy647 peptide binding, 1536-well. inhibition, % at 21.7 µM. actives 0.97% (n = 220,000). AID 1021;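 active = compounds that cut the binding signal by more than half at the single screening dose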;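 also: His-tagged Mcl-1 with europium anti-His antibody binding Bid BH3 peptide; 0% = Mcl-1 plus peptide wells and 100% = peptide-only wells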
# Mcl1-Noxa inh: disrupts binding of human Mcl-1 to Noxa peptide | inhibition, % at 21.7 µM | TR-FRET Mcl-1/Noxa peptide binding, 2 h | actives 1.5% (n = 220,000);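 active = compounds that cut the protein-peptide binding signal by more than 50% relative to plate controls in a single-dose test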;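 also: His-tagged Mcl-1 with rhodamine Noxa BH3 peptide and terbium anti-His antibody; 0% = Mcl-1 plus Noxa peptide wells and 100% = peptide-only wells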
# An asterisk follows results filed as active; · = no result given.
SMILES,BCLXL inh,MCL1-BIM inh,GLD-1 TGE inh,Bim-Mcl-1,Mcl1-Bid inh,Mcl1-Noxa inh
O=C1NC(=O)N(Cc2ccco2)C(=O)/C1=C/C=C/c1ccco1,0,-7,-1,·,-52,52*
O=C(c1cccs1)C1CN2CCC1CC2 (stereo not drawn),2,3,2,-1,8,0
C[C@]12CCC3C(CC[C@H]4C[C@@H](O)CC[C@]34C)C1C[C@@H](Br)[C@H]2O (stereo partly drawn),·,·,1,·,·,·
Cc1cc(N2CCCCC2)ccc1C=C1C(=O)N(C)C(=S)N(C)C1=O,-14,-32,-9,-4,-12,68*
COC(=O)C1=C(c2c(C)noc2C)C[C@@H]2CC[C@H]1N2C(=O)NC1Cc2ccccc2C1,3,8,-2,·,·,·
O=C1C=Cc2ccccc2C1=O,17,16,10,1,7,73*
N#CC(C#N)=NNc1ccc(S(N)(=O)=O)cc1,16,20,1,·,-150,88*
CCC1(C2=NCCN2)Cc2ccccc2O1 (stereo not drawn),8,5,-8,·,·,·
COC(=O)C1=Nc2ccccc2/C1=C\c1c(O)n(-c2ccc(Br)cc2)c(=O)[nH]c1=O,-14,-19,-11,0,-31,77*
CN1C(=O)/C(=C/c2cccn2-c2ccc3ccccc3c2)C(=O)NC1=S,28,23,1,0,-21,2
Cc1cc(OCC(=O)N2C[C@H]3C[C@@H](C2)c2cccc(=O)n2C3)c2c(C)cc(=O)oc2c1,1,-5,8,·,·,·
C=CP(=O)(O)c1ccccc1,6,8,-6,-1,55*,29
O=c1[nH]c(O)c(/C=C2/C=CC(c3cc(Cl)ccc3Cl)=N2)c(=O)[nH]1,-42,-67,-118,·,67*,26
COc1cc(O)c(C(=O)O)c(-c2cc(O)c(O)cc2C)c1,17,28,3,·,-36,93*
S=C=Nc1cccc(C2(N3CCCCC3)CCCCC2)c1,5,12,4,·,·,·
C=C(c1ccccc1)P(=O)(O)O,-1,-4,3,-5,14,30
CC(C)CCNC(=O)c1c(N)n(Cc2ccc3c(c2)OCO3)c2nc3ccccc3nc12,5,5,8,4,26,30
COC(=O)Cn1cc(C=C2C(=O)NC(=O)NC2=O)c2ccccc21,-5,-6,-17,·,·,·
COC(=O)c1c(C)[nH]c(C(=O)C(C)[N+]23CCN(CC2)CC3)c1C (stereo not drawn),4,6,0,0,74*,-2
COC(=O)C1=C(c2cccc3c2S(=O)(=O)c2ccccc2-3)C[C@@H]2CC[C@H]1N2C(=O)N1CCc2cc(OC)c(OC)cc2C1,0,1,0,·,·,·
CN1[C@H]2CC[C@@H]1C(C(=O)N1CCOCC1)=C(O)C2,2,2,0,·,·,·
O=C1NC(=S)N(C2CC2)C(=O)/C1=C/c1ccc2c(c1)CCN2CCCCl,17,17,4,-1,88*,109*
Cc1nonc1OCCNCCNc1ccc([N+](=O)[O-])c2cccnc12,5,1,4,-3,-18,34
CCCc1nnc(NC(=O)CCC(=O)N2CCC3(CC2)OCCO3)s1,54*,44*,23,·,-3,-11
O=C(O)C1CN2CCC1CC2 (stereo not drawn),33*,11,0,0,-4,-69
SMILES,BCLXL inh,MCL1-BIM inh,GLD-1 TGE inh,Bim-Mcl-1,Mcl1-Bid inh,Mcl1-Noxa inh
O=C1NC(=S)N(Cc2ccco2)C(=O)/C1=C\c1cccs1,·,·,·,2,97*,97*
O=c1c2ccccc2nc(-c2ccco2)n1-c1cccnc1,10,3,3,-6,-20,97*
C=CCC1(CN2CCCC2=O)C(=O)NC(=O)NC1=O,1,2,-5,-1,-2,8
Nc1c(C(=O)NCc2ccco2)c2nc3ccccc3nc2n1Cc1ccc(F)cc1,-2,0,10,0,53*,65*
CN(C)C(Cc1ccccc1)C(=O)c1cccs1 (stereo not drawn),·,·,·,48*,-25,18
COC(=O)C1=C(c2ccc(F)cc2OCc2ccccc2)C[C@@H]2CC[C@H]1N2C(=O)N1CCCC1,1,8,-5,·,·,·
COc1cc(/C=C2\C(=O)NC(=O)N(c3ccccc3)C2=O)c([N+](=O)[O-])cc1OC,·,·,·,15,-77,20
Cc1c(C(=O)N2CCC3(CC2)OCCO3)oc2ccc(S(=O)(=O)N3CCCCC3)cc12,2,-4,-3,-2,0,18
COc1ccc(Cn2c(N)c(C(=O)NCc3ccco3)c3nc4ccccc4nc32)cc1,-9,-17,-3,6,40,71*
COC(=O)C1=C(c2cccc(OCc3ccccc3)c2)C[C@@H]2CC[C@H]1N2C(=O)NCc1ccccc1OC,-1,-3,-2,·,·,·
COP(=O)(CC(=O)O)c1ccccc1 (stereo not drawn),1,0,-3,95*,-15,0
CN1CCCCC1c1ccc(-c2cccnc2)nc1 (stereo not drawn),6,0,3,3,70*,21
COC(=O)C1=C(c2c(C)noc2C)C[C@@H]2CC[C@H]1N2C(=O)NCCO,8,2,4,·,·,·
COCCCNC(=O)c1c(N)n(Cc2ccco2)c2nc3ccccc3nc12,49*,54*,47*,·,-81,55*
O=C(OC1CC2CCC(N2)C1C(=O)O)c1ccccc1 (stereo not drawn),·,·,1,·,·,·
Nc1ccc2c(c1)Cc1ccccc1-2,2,-1,-14,0,-51,54*
NC(N)=Nc1ccc2[nH]c3c(c2c1)C[C@@]1(O)[C@H]2Cc4ccc(O)c5c4[C@@]1(CCN2CC1CC1)C3O5 (stereo partly drawn),·,·,0,·,·,·
c1cncc(C2CCCCN2)c1 (stereo not drawn),22,18,8,·,61*,14
CC(=O)C1C2c3ccccc3OC1(C)N=c1s/c(=C/c3cnn(C)c3)c(=O)n12 (stereo not drawn),6,1,2,-2,1,-8
CC1=Nc2ccccc2/C1=C/c1c(O)[nH]c(=O)[nH]c1=O,-3,3,3,·,·,·
N#CC(C#N)=Cc1ccc(C=C(C#N)C#N)cc1,·,·,·,·,-17,-4
CSc1ccc(C(=O)C2CCCN(CCCn3cccn3)C2)cc1 (stereo not drawn),1,6,3,0,65*,31
